Assay outcomes (PubChem)
Many of the other results were omitted from the sample, so hits are more common in it than they were.
ALR inh = blocks human ALR sulfhydryl oxidase activity; purified ALR, DTT oxidation, H2O2 HRP-luminol luminescence; P55789; AID 485317; actives 3.8% (n = 290,000); inhibition, % (concentration not given with the values);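 active means mean replicate inhibition above about 79%, with every replicate also reaching it, limit read from the data; inconclusive means only one of the two criteria met; inactive means mean below limit and not every replicate reaching it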
Target sequence (P55789 whole entry, looked up): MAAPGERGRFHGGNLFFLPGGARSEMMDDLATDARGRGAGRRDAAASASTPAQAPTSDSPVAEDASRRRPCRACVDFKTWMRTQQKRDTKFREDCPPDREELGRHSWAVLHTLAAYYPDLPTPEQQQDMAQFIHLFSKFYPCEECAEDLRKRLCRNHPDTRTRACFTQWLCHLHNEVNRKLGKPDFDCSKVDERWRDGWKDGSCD
HDAC3 inhib = human HDAC3 inhibition; O15379; recombinant HDAC3, fluorogenic peptide/trypsin coupled, fluorescence; inhibition, % at 8.3 µM; actives 0.15% (n = 320,000); AID 2718; in the data active means inhibition above about 26%, passing the limit was not always enough; inconclusive means no clear call, values can overlap the other calls
Target sequence (O15379 whole entry, looked up): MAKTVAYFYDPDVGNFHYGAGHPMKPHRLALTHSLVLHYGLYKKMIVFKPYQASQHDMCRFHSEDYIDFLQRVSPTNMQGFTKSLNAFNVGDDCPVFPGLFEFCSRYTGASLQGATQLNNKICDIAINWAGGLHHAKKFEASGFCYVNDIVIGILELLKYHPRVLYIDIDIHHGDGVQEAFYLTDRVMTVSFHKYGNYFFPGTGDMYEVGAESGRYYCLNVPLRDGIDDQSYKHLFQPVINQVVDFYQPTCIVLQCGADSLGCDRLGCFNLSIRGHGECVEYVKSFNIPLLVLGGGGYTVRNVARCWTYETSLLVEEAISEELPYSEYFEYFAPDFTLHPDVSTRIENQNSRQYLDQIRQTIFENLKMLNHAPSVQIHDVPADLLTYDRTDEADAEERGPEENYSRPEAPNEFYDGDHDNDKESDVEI
NPR2 activator = GC-B (human) receptor activation | AID 1920062 | activation, % at 10 µM | actives 0.11% (n = 370,000) | HEK293-GC-B cells, CNP EC30, cGMP TR-FRET; 0% at EC30 CNP, 100% saturating CNP | P20594;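 active means activation at 10 µM reaching about 35% in either raw or pattern-adjusted values, limit read from the data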
NPR1 activator = GC-A (human) enzyme activation. HEK293 GC-A cells, cGMP TR-FRET, EC30 ANP; 0% at EC30 ANP, 100% saturating ANP. activation, % at 10 µM. actives 0.14% (n = 370,000). AID 1671463; in the data active means activation above about 40%
Numbers stand for hits; 0 = inactive; ? = inconclusive; - = no result shown.

SMILES | ALR inh | HDAC3 inhib | NPR2 activator | NPR1 activator
CCn1ccnc1C(O)c1ccc(N(C)C)cc1 (centres undefined) | 99 | 0 | 0 | 0
CCOC(=O)N(C)C[C@H]1OCc2cnnn2CCCC(=O)N([C@H](C)CO)C[C@@H]1C | - | - | 0 | 0
Cc1cc(SCC(=O)c2ccc(O)c(O)c2)n2nc(C)c(-c3ccccc3)c2n1 | 96 | 0 | 0 | 0
CC(=O)Nc1ccc(N=Nc2ccc(O)cc2)cc1 | 99 | 0 | 0 | 0
Cc1ccccc1NC(=O)c1ccc2c(O)c(S(=O)(=O)c3ccccc3)c(=O)[nH]c2c1 | 0 | 0 | 0 | 0
CC(C)c1ccc(NC2CCCN(C(=O)c3ccnn3C)C2)cc1 (centres undefined) | ? | 0 | 0 | 0
CCn1cnc2c1c(=O)n(CC(=O)OC)c(=O)n2Cc1ccccc1 | 0 | 0 | 0 | 0
Cc1ccccc1CSCc1ccc(C(=O)NCCCN2CCOCC2)o1 | 98 | 0 | 0 | 0
O=C(Cn1cnc2ccccc2c1=O)NCCC(=O)Nc1ccc(F)cc1 | 0 | 0 | 0 | 0
O=C(CCc1ccncc1)N1CCCC(Nc2ccc(F)c(F)c2)C1 (centres undefined) | 95 | 0 | 0 | 0
Cc1cc(O)cc(=O)n1-c1cccc(C(F)(F)F)c1 | - | - | 0 | 0
O=C(CCSCc1ccccc1Cl)NCc1ccco1 | 93 | 0 | 0 | 0
COCCCN(C(=O)CCOc1ccc(C)cc1)c1c(N)n(Cc2ccccc2)c(=O)[nH]c1=O | 0 | 0 | 0 | 0
CC(=O)Nc1ccc(NCN2C(=O)[C@@H]3[C@H]4CC[C@H](C4)[C@@H]3C2=O)cc1 | 94 | 0 | 0 | 0
Cc1ccccc1OCC(=O)NCCc1nc2ccccc2[nH]1 | 99 | 0 | 0 | 0
COc1ccc(/C=C2/SC(=S)N(CC(=O)O)C2=O)cc1OCc1ccc(Cl)cc1 | 88 | 0 | 0 | 0
O=C(CCSc1nc2cc(Cl)ccc2o1)N1CCOCC1 | 98.6 | 0 | 0 | 0
Cc1ccc2c(c1)N(C(=O)CCC(=O)NCc1cccc(F)c1)CCO2 | 0 | 0 | 0 | 0
CCOc1ccc(CNS(=O)(=O)c2ccc(-c3ccc(=O)[nH]n3)o2)cc1OC | 0 | 0 | 0 | 0
COc1cccc(C(=O)COC(=O)CCC(=O)c2ccccc2)c1 | 0 | 0 | 0 | 0
COc1ccc(NC2CS(=O)(=O)CC2NCc2ccco2)cc1 (centres undefined) | 98.7 | 0 | 0 | 0
O=C(c1cccs1)N1CCN=C1SCc1ccc(Cl)cc1 | ? | 0 | 0 | 0
O=C(C(=O)N1CCC(CNC(=O)c2cccnc2Cl)CC1)c1cc2ccccc2o1 | - | - | 0 | 0
CN(C)c1ccc(-c2nc3ccccc3n2C)cc1 | 91.4 | 0 | 0 | 0
CCc1ccccc1N1CSC2=C(C#N)C(c3ccccc3F)CC(=O)N2C1 (centres undefined) | 0 | 0 | 0 | 0
SMILES | ALR inh | HDAC3 inhib | NPR2 activator | NPR1 activator
CCOc1ccc(/C=C2/SC(=S)N(C(C(=O)O)c3ccccc3)C2=O)cc1OCC (centres undefined) | - | - | 0 | 0
COc1cccc(NC(=O)CCCn2c(=S)[nH]c3ccccc3c2=O)c1 | 83 | 0 | 0 | 0
COC(=O)[C@H](CC(C)C)N(Cc1cn(Cc2ccc(C)cc2)nn1)S(=O)(=O)c1ccc(F)cc1Br | - | - | 0 | 0
CCCCN(C(=O)CSc1nc2ccccc2s1)c1c(N)n(CCCC)c(=O)[nH]c1=O | 98.9 | 0 | 0 | 0
O=C(NCc1ccccc1F)c1ccc(S(=O)(=O)N2CCCCCC2)cc1 | 0 | 0 | 0 | 0
CC(=O)c1cc2cccc(OC3(C)CCN(Cc4ccc(-c5ccccn5)cc4)C3)c2o1 (centres undefined) | - | - | 0 | 0
S=C(Nc1nc2c(s1)CCCC2)NC1CC1 | 86 | 0 | 0 | 0
Nc1ccc(S(=O)(=O)NCc2ccccn2)cc1 | 0 | 0 | 0 | 0
C/C(=N\O)C(C)(C)Nc1cccc(Br)c1 | 0 | 0 | 0 | 0
COc1ccc(CCNC(=O)CS(=O)(=O)Cc2nc(-c3ccccc3Cl)oc2C)cc1OC | 0 | 0 | 0 | 0
Cn1c(-c2ccc(F)cc2)cnc1NCc1cccc([N+](=O)[O-])c1 | 0 | 0 | 0 | 0
COc1ccc(Nc2c3c(nc4ccccc24)CCC3)cc1 | 99 | 0 | 0 | 0
COCCOC(=O)N1CCCCC1c1cc(C(=O)Nc2cccc3c2CCCC3)no1 (centres undefined) | - | - | 0 | 0
CC1(C)CC(=O)N(CC(=O)N2CCN(c3cccc(C(F)(F)F)c3)CC2)c2ccccc2S1(=O)=O | - | - | 0 | 0
CC(C)c1cc(C(=O)NCCc2cccs2)c(N)s1 | - | - | 0 | 0
O=S(=O)(c1ccccc1Br)N(CC(O)COCc1ccccc1)C1CC1 (centres undefined) | - | - | 0 | 0
NC(=O)C1(Nc2ccc(-c3ccc(Br)cc3)cc2)CCCC1 | - | - | 0 | 52
COc1ccc(CCNC(=O)CS(=O)Cc2nc(-c3ccccc3Cl)oc2C)cc1OC (centres undefined) | 98 | 0 | 0 | 0
COc1ccc(NC(=O)CSCC(=O)NCCc2ccccn2)cc1 | 98 | 0 | 0 | 0
CSCc1ccc(C(=O)NC(C)c2cnn(-c3ccccn3)c2C)o1 (centres undefined) | 90 | 0 | 0 | 0
CN1CCN(/N=C/c2ccc(N(C)c3ccccc3)cc2)CC1 | 99 | 0 | 0 | 0
COc1ccc2nc(N3C(=O)CNC3=S)sc2c1 | - | 0 | 0 | 0
CC(=O)NN1C(=O)/C(=C/c2ccc(C(C)C)cc2)SC1=S | 98.2 | 0 | 0 | 0
COc1ccc(C(=O)NCC(c2cccnc2)N2CCN(c3ccccc3OC)CC2)cc1OC (centres undefined) | 0 | 0 | 0 | 0
O=C(NNc1nc2ccccc2s1)c1ccccc1F | 97 | 0 | 0 | 0
SMILES | ALR inh | HDAC3 inhib | NPR2 activator | NPR1 activator
Cn1c(=O)[nH]c(=O)c2c1nc(Br)n2Cc1ccc(Cl)cc1 | - | - | 0 | 0
c1ccc(-c2nc(-c3ccco3)n3ccccc23)cc1 | 94 | 0 | 0 | 0
CC(c1nnc(SCC(=O)Nc2cccnc2Cl)n1Cc1ccccc1)N(C)C (centres undefined) | 87 | 0 | 0 | 0
O=C(O)CN1C(=O)/C(=C\c2cccc(OCc3ccccc3)c2)SC1=S | 83 | 0 | 0 | 0
O=C(NC1CC1)C1CCN(C2CCN(C(=O)/C=C/c3ccc(F)cc3)CC2)CC1 | 0 | 0 | 0 | 0
COC(=O)C1=C(C)N(C)C(=NCc2cc(OC)c(OC)c(OC)c2)NC1c1ccc(C(F)(F)F)cc1 (centres undefined) | - | - | 0 | 0
COC(=O)C1=C(C)N(C)C(=NCc2cccc(C(F)(F)F)c2)NC1c1ccccc1 (centres undefined) | - | - | 0 | 0
O=C(CSc1ccc([N+](=O)[O-])cn1)Nc1cc(C(F)(F)F)ccc1N1CCOCC1 | 0 | 0 | 0 | 0
COc1cccc(C(C2=C(O)CC(C)(C)CC2=O)C2C(=O)CC(C)(C)CC2=O)c1 (centres undefined) | 97.9 | 0 | 0 | 0
CN1CN(C)c2cccc3cccc1c23 | 98 | 0 | - | -
CCn1c(C)cc(/C=C2\NC(=O)N(Cc3ccc(Cl)cc3)C2=O)c1C | 0 | 0 | 49 | 0
Cn1c(=O)[nH]c(=O)c2c1nc(N)n2Cc1ccccc1 | 0 | - | 0 | 0
CC1=CC(=O)C=C(C)C1=NOC(=O)c1cccc([N+](=O)[O-])c1 | 99.9 | 0 | 0 | 0
COC(=O)C1=CN(c2ccc(F)cc2)C(N)=C(C#N)C1c1ccc(-c2ccccc2)cc1 (centres undefined) | - | - | 0 | 0
O=C(COC(=O)c1ccc([N+](=O)[O-])cc1Cl)Nc1cccnc1Cl | 0 | 0 | 0 | 0
